Where “and” joins values, the source holds several entries; their conditions need not be identical. Equal entries are not always repeated. Results filed as inconclusive are left out. Entries that show only a call come without a potency. Calls of active or inactive are those of the source. Unless noted, the call rests on the fitted dose curve; in most records, active means well fitted curve in the direction sought with a large enough effect in the repeat runs; inconclusive means weak or mixed curves; inactive means no such curve, though single readings can be large; an effect the other way counts as inactive or inconclusive.
Columns and labels:
[1] = qHTS assay for small molecules that induce genotoxicity in human embryonic kidney cells expressing luciferase-tagged ATAD5 (AID 651632); further: nearly all actives have a fitted effect of over 15% in size; further: potency means the concentration at half of the fitted maximal effect
How it was run: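 Cells were seeded at 2,000 per well, dosed with compound, and incubated 16 hr at 37C in 5% CO2. Luciferase activity was then quantified after a 30 min room-temperature incubation with Amplite.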

[2] = qHTS assay for small molecule agonists of the p53 signaling pathway - cell viability (AID 651633; calls by dose curve; further: nearly all actives have a fitted effect of over 30% in size; further: potency means the concentration at half of the fitted maximal effect)
How it was run: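 p53RE-bla cells, seeded at 4,000 per well and rested 5 h at 37 C/5% CO2, received compounds in DMSO for 16 h at 37 C. CellTiter-Glo was then added, and luminescence was read after 30 min at room temperature to gauge cytotoxicity.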

[3] = qHTS assay for small molecules that induce genotoxicity in human embryonic kidney cells expressing luciferase-tagged ATAD5 - cell viability (AID 651634; calls by dose curve; further: nearly all actives have a fitted effect of over 25% in size; further: potency means the concentration at half of the fitted maximal effect)
How it was run: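 Cells (HEK293T, luciferase-tagged ATAD5) are seeded at 2,000 per well, dosed with compound or DMSO vehicle, and incubated 15.5 hr at 37C and 5% CO2. CellTiter-Fluor is added for 30 min before fluorescence is measured.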

[4] = qHTS assay for small molecule disruptors of the mitochondrial membrane potential - cell viability (AID 720634; calls by dose curve; further: nearly all actives have a fitted effect of over 20% in size; further: potency means the concentration at half of the fitted maximal effect)
How it was run: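 Cytotoxicity was measured by ATP quantitation in HepG2 wells that had first been treated with compound for 1 hr and stained with m-MPI dye; CellTiter-Glo incubation was 30 min at room temperature.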

[5] = qHTS assay for small molecule disruptors of the mitochondrial membrane potential (AID 720635); further: potency means the concentration at half of the fitted maximal effect
How it was run: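 HepG2 cells (2,000/well) attached overnight at 37C, then took compound for 1 hr at 37C, 5% CO2. Mito-MPS dye was added for 30 min; fluorescence was read at 490/535 nm (monomers) and 540/590 nm (aggregates).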

[6] = qHTS assay to test for compound auto fluorescence at 590 nm (red) in HepG2 cells (AID 720674)
How it was run: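 Intrinsic compound fluorescence in the red window (Ex/Em 540/590 nm) is measured in attached HepG2 cells exposed for 1 hr, DMSO vehicle as baseline, benchmarked to Rose Bengal sodium.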

[7] = qHTS assay to test for compound auto fluorescence at 535 nm (green) in HepG2 cells (AID 720675)
[8] = qHTS assay to test for compound auto fluorescence at 460 nm (blue) in HEK293 cells (AID 720678)
How it was run: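 Auto fluorescence in the blue band was quantified as triamterene equivalency. HEK293 cells were seeded at 2,000/well, dosed after a 4-5 hr attachment, and kept overnight at 37C before the 405/460 nm reading.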

[9] = qHTS assay to test for compound auto fluorescence at 590 nm (red) in HEK293 cells (AID 720679)
How it was run: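 Autofluorescence equivalency to Rose Bengal sodium, 540/590nm, in HEK293 cells exposed overnight to 23 nL compound per well.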

[10] = qHTS assay to test for compound auto fluorescence at 535 nm (green) in HEK293 cells (AID 720680)
[11] = qHTS assay to test for compound auto fluorescence at 460 nm (blue) in HEK293 cell free culture (AID 720681)
How it was run: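 Test compounds were pinned into cell-free culture medium (DMEM with 10% FBS) and fluorescence was read directly at Ex/Em 405/460 nm. Signals were expressed as fluorescence equivalents of triamterene, with DMSO vehicle as control.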

[12] = qHTS assay to test for compound auto fluorescence at 590 nm (red) in HEK293 cell free culture (AID 720683)
How it was run: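 Tox21 10K library compounds were pinned into cell-free DMEM with 10% FBS and fluorescence was read at excitation 540 nm. Activity is expressed as Rose Bengal sodium equivalency.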

[13] = qHTS assay to test for compound auto fluorescence at 590 nm (red) in HepG2 cell free culture (AID 720684)
How it was run: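 Readout: intrinsic compound fluorescence at 590 nm emission after 540 nm excitation, scaled to Rose Bengal sodium. Matrix was cell-free MEM with 10% FBS; DMSO vehicle wells served as control.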

[14] = qHTS assay to test for compound auto fluorescence at 460 nm (blue) in HepG2 cell free culture (AID 720685)
How it was run: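 Cell-free plates of MEM plus 10% FBS received 23 nL compound or DMSO vehicle; blue-channel (405/460 nm) intensity scored against triamterene as reference fluorophore.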

[15] = qHTS assay to test for compound auto fluorescence at 535 nm (green) in HepG2 cell free culture (AID 720686)
[16] = qHTS assay to test for compound auto fluorescence at 460 nm (blue) in HepG2 cells (AID 720687)
How it was run: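 Cells (2,000/well in MEM with 10% FBS) attached overnight at 37 C, then were exposed to compound or DMSO for 1 hr at 37 C, 5% CO2. Fluorescence read at Ex/Em 405/460 nm, expressed as triamterene-equivalent signal.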

[17] = molecular target: Glucocorticoid receptor (Homo sapiens) (UniProt P04150); test: qHTS assay to identify small molecule agonists of the glucocorticoid receptor (GR) signaling pathway (AID 720691; active means well fitted activation curve with a large enough effect in the signal ratio in the repeat runs, not every such curve was filed as active; the % refers to the signal ratio; further: potency means the concentration at half of the fitted maximal effect); conditions: GR-bla HeLa, beta-lactamase reporter ratio, 18 h; activation: at 62.4 µM (top of the series)
Glucocorticoid receptor (Homo sapiens), sequence (P04150 whole entry, looked up): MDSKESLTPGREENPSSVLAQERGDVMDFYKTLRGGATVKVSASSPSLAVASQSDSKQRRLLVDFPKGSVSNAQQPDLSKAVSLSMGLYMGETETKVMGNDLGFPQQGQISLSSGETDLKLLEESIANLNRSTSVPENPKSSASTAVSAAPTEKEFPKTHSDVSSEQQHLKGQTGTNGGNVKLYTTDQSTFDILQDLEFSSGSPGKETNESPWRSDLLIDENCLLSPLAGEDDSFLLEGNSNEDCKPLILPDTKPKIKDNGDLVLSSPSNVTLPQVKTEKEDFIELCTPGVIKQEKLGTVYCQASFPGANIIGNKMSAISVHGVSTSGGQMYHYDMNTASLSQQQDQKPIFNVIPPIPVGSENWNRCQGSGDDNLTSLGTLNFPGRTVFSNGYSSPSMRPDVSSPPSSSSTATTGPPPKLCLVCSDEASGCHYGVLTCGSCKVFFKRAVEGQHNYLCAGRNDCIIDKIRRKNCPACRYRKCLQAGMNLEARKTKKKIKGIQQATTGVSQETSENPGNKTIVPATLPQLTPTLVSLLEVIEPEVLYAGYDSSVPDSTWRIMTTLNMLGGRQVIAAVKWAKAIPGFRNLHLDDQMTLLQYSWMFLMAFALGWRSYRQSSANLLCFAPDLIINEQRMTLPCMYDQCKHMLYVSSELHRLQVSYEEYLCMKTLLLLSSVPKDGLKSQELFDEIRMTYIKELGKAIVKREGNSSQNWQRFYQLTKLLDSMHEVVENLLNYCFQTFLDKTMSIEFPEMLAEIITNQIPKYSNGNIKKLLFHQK
How it was run: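 Steps: seed GR-bla HeLa cells, incubate 4 h at 37 C/5% CO2; pin-transfer DMSO-dissolved compounds; incubate 18 h at 37 C; add LiveBLAzer B/G FRET substrate; after 2 h at room temperature, measure fluorescence.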

[18] = molecular target: Glucocorticoid receptor (Homo sapiens) (UniProt P04150); test: qHTS assay to identify small molecule antagonists of the glucocorticoid receptor (GR) signaling pathway (AID 720692; active means well fitted inhibition curve with a large enough effect in the signal ratio in the repeat runs, not every such curve was filed as active; the % refers to the signal ratio; further: potency means the concentration at half of the fitted maximal effect)
How it was run: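 Antagonism was scored as loss of dexamethasone-driven (5 nM final) reporter signal in HeLa cells bearing a glucocorticoid response element–beta-lactamase construct, after 18 h compound exposure at 37 C and 2 h FRET substrate loading.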

[19] = qHTS assay to test for compound auto fluorescence at 535 nm (green) in HEK293 cell free culture (AID 720682)
How it was run: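 Compounds were pin-transferred into cell-free DMEM with 10% FBS, and green fluorescence was read at excitation 485 nm and emission 535 nm. Intensities were expressed as fluorescein-equivalent values.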

[20] = qHTS assay for small molecule agonists of the p53 signaling pathway (AID 651631; calls by dose curve; further: nearly all actives have a fitted effect of over 15% in size; further: potency means the concentration at half of the fitted maximal effect)
How it was run: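 Readout was fluorescence from the LiveBLAzer FRET substrate, applied for 2 h at room temperature after 16 h compound exposure at 37 °C. Cells were the p53RE-bla HCT-116 line, with beta-lactamase driven by p53 response elements.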

SMILES | Potency [1] | Potency [2] | Potency [3] | Potency [4] | Potency [5] | Potency [6] | Potency [7] | Potency [8] | Potency [9] | outcome [10] | Potency [11] | Potency [12] | Potency [13] | Potency [14] | Potency [15] | Potency [16] | Potency [17] | Potency [18] | outcome [19] | Potency [20]
O=C(c1ccc(O)cc1O)c1ccc(O)cc1O | inactive | inactive | inactive | inactive | 12.2 µM (active) and 7.7 µM (active) | inactive | inactive | inactive | inactive | inactive | inactive | inactive | inactive | inactive | inactive | inactive | inactive | 24.6 µM (active) |  | 
O=S1(=O)CC(Cl)(Cl)C(Cl)(Cl)C1 | 4.86 µM (active) | 3.06 µM (active) | 24.3 µM (active) | 15.4 µM (active) | 12.2 µM (active) | inactive | inactive | inactive | inactive | inactive | inactive | inactive | inactive | inactive | inactive | inactive |  |  | inactive | 
COc1ccc(C(=O)/C(Br)=C\C(=O)O)cc1 |  | inactive |  | inactive | inactive | inactive |  | inactive | inactive | inactive | inactive | inactive | inactive | inactive |  | inactive | inactive | inactive | inactive | 10.6 µM (active) and 21.7 µM (active)
CCCC(C)c1ccccc1O (centres undefined) | inactive | inactive | inactive | inactive | 30.6 µM (active) | inactive | inactive | inactive |  | inactive | inactive | inactive | inactive |  | inactive | inactive | inactive | inactive | inactive | 
CCCC(c1cc(C(C)(C)C)c(O)cc1C)c1cc(C(C)(C)C)c(O)cc1C | inactive | 17.4 µM (active) | 31 µM (active) | 39 µM (active) | 3.9 µM (active) | inactive | inactive | inactive | inactive | inactive | inactive | inactive | inactive | inactive | inactive | inactive |  |  | inactive | 
CCCCN1C(=O)[C@@H]([C@H](O)C2CCCCC2)NC(=O)C12CCN(Cc1ccc(Oc3ccc(C(=O)O)cc3)cc1)CC2 |  | inactive |  | inactive |  | inactive | inactive | inactive | inactive | inactive | inactive |  | inactive | inactive | inactive | inactive |  |  | inactive | 54.5 µM (active)
CCCCCCCCCCCCCC[P+](CCCC)(CCCC)CCCC (tested in a mixture with another compound) | inactive | 27.5 µM (active) | 48.9 µM (active) | 61.5 µM (active) | 0.69 µM (active) | inactive | inactive | inactive | inactive | inactive | inactive | inactive | inactive | inactive | inactive | inactive |  |  | inactive | 
O=[N+]([O-])c1ccccc1Nc1ccccc1 |  | inactive |  | inactive |  | inactive | inactive | inactive | inactive | inactive | inactive | inactive | inactive | inactive | inactive | inactive | inactive |  | inactive | inactive
CCCCCCCCCCCC[N+](C)(C)CCCCCCCCCCCC | inactive | 54.5 µM (active) | 68.6 µM (active) | 30.6 µM (active) | 19.3 µM (active) | inactive | inactive | inactive | inactive | inactive | inactive | inactive | inactive | inactive | inactive | inactive |  |  | inactive | 
CCOC(=O)O[C@]1(C(=O)OCCl)CC[C@H]2[C@@H]3CCC4=CC(=O)C=C[C@]4(C)[C@H]3[C@@H](O)C[C@@]21C | inactive | inactive | inactive | inactive | inactive | inactive |  | inactive | inactive | inactive | inactive | inactive | inactive | inactive | inactive | inactive | 0.0756 µM (active) |  |  | 
CCCCCCCC[P+](CCCCCCCC)(CCCCCCCC)CCCCCCCC | inactive | 12.1 µM (active) | 13.6 µM (active) | 21.6 µM (active) | 0.0963 µM (active) | inactive | inactive | inactive | inactive | inactive | inactive | inactive | inactive | inactive | inactive | inactive |  |  | inactive | 
N#CSc1ccc(N)c([N+](=O)[O-])c1 | inactive | inactive | 61.5 µM (active) | inactive | 61.5 µM (active) | inactive | inactive | inactive | inactive |  | inactive |  | inactive | inactive |  | inactive | inactive |  | inactive | 
NNc1nc(-c2ccc(N)cc2)cs1 | inactive | inactive | 24.3 µM (active) | inactive | 0.0545 µM (active) | inactive | inactive | inactive | inactive | inactive | inactive | inactive | inactive | inactive |  | inactive |  |  | inactive | 
CCCCCCCCCCCCCCCCCC[N+](C)(C)C | inactive | 61.3 µM (active) | 61.3 µM (active) |  | 48.7 µM (active) | inactive | inactive | inactive | inactive | inactive | inactive | inactive | inactive |  | inactive | inactive |  |  | inactive | 
COc1cc(-c2nc(NC(=O)c3cc4cc(C)cc(C)c4n3CC(=O)O)sc2CCC2CCCCC2)c(OC)cc1Cl | inactive | 3.97 µM (active) | 39.7 µM (active) | inactive |  | inactive | inactive | inactive | inactive | inactive | inactive | inactive | inactive | inactive | inactive | inactive |  |  | inactive | 

Reference: PubChem BioAssay (Tox21)
